This is a sample that favours compounds with a hit; in the whole collection about 2.8% have one here.
CF NFkB inh: inhibitors of PAF-induced NF-kB signaling, primary screen, cell-based, GFP fluorescence, uHTS | hit rate 0.86% among 360,000 | inhibition, % at 5 µM | KKLEB NF-kB-GFP reporter, GFP fluorescence overnight;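 active means at least 50% inhibition at 5 µM, scaled per plate between neutral and stimulator controls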;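 further: PAF is a Pseudomonas aeruginosa culture filtrate used as stimulus; plate controls were PAF-stimulated DMSO wells for no effect and unstimulated DMSO wells for full effect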
Shn3 3UTR inh: reduction of Shn3 3'UTR firefly luciferase signal, primary screen, Schnurri-3 inhibitor project, cell-based, Clone20 osteoblasts, set 2; inhibition, % at 12.5 µM; hit rate 0.52% among 360,000; Clone20 osteoblast Shn3 3'UTR firefly luciferase, 24 h; AID 588674, 2011;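 active means mean inhibition of at least 75% with every replicate also reaching 75%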;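 further: 0% = median of neutral control wells and 100% = pilot-screen positive control compound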
TRPM1 prom inh: inhibitors of MITF-dependent TRPM1 promoter reporter, primary screen, cell-based, SK-MEL-5, single point, luciferase; SK-MEL-5 TRPM1 promoter luciferase, 24 h; hit rate 0.83% among 330,000; inhibition, % at 12.5 µM;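 active means mean inhibition across replicates of 60% or more, whatever share of single replicates reaches that level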
Peg3 prom inh: Peg3 promoter-driven luciferase inhibitors, primary screen, cell-based, HeLa, luciferase luminescence; HeLa PEG-Prom luciferase reporter, overnight; inhibition, % at 20 µM; hit rate 1.7% among 360,000;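 active means inhibition of at least 50% at 20 µM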
HIF-2a block: HIF-2a reporter inhibitors, primary screen, luminescence, 786-0 RCC cells; hit rate 0.72% among 360,000; AID 624352, 2012; 786-0 RCC cells HIF-2a reporter, luciferase luminescence, overnight; inhibition, % at 18.8 µM;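 active means inhibition of the luminescence signal of 40% or more relative to plate controls, in a single-dose primary screen at 18.75 µM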
KKLEB cytotox: cytotoxicity in KKLEB CF airway cells, primary screen, cytotoxicity control for CF NF-kB inhibitor project, cell-based, uHTS, fluorescence assay plates; hit rate 0.36% among 360,000; AID 602141, 2011; KKLEB CF airway cells viability, ATPlite luminescence, overnight; active compounds read low; cells stimulated with P. aeruginosa culture filtrate; activity change (cytotoxicity), % at 5 µM;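 active means corrected activity change at or below -50% at 5 µM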
Starred values were filed as active, the others as inactive; . = no result given.

SMILES | CF NFkB inh | Shn3 3UTR inh | TRPM1 prom inh | Peg3 prom inh | HIF-2a block | KKLEB cytotox
O=C(CN1C(=O)C2CCCCC2C1=O)OCC(=O)c1ccc(F)cc1 (configuration not stated) | 0.1 | 7.9 | 3.1 | -7.5 | -2.9 | 5.8
CCN(C(=O)c1ccnn1C)c1ccccc1 | -0.7 | -0.7 | 0.9 | 8.1 | 13.4 | 3.0
Cc1ccc(S(=O)(=O)c2ccc([N+](=O)[O-])o2)cc1 | 77.8* | 95.0* | 95.5* | 104.9* | 89.1* | -88.8*
CN(C)CCCN(C(=O)c1ccc(S(=O)(=O)N2CCc3ccccc3C2)cc1)c1nc2c(F)cc(F)cc2s1 | 10.1 | -15.7 | 35.3 | -33.7 | 13.3 | -6.5
CCCCCCOc1ccc(/C(C)=N/NC2=NCCN2)cc1[N+](=O)[O-] | -2.1 | -11.1 | 33.6 | 111.2* | -153.6 | -8.3
CCOc1ccc(NC(=O)Nc2ccc3c(c2)N(C)C(=O)CS3)cc1 | 17.0 | 10.0 | -11.3 | 3.3 | -10.0 | 8.8
COc1ccc(C(CNC(=O)Cc2cc(OC)c(OC)c(OC)c2)N2CCCC2)cc1 (configuration not stated) | -3.6 | -11.0 | -12.4 | 0.3 | 17.6 | 0.0
CCCOc1ccc(C(=O)NNC(=O)c2cccc(S(=O)(=O)N3CCN(C(C)=O)CC3)c2)cc1OC | -5.0 | -10.3 | 6.1 | -4.2 | 6.8 | 4.3
O=C(C#Cc1cccc([N+](=O)[O-])c1)c1ccccc1 | 97.1* | 93.1* | 82.2* | 107.5* | 26.0 | -63.5*
CC1(C(=O)NS(=O)(=O)c2ccc(Cl)cc2)CCN1C(=O)Cc1ccc(Cl)cc1Cl (configuration not stated) | -10.9 | 7.9 | . | 10.5 | 7.2 | 8.4
Cc1ccc(NC(=O)/C=C/c2ccc([N+](=O)[O-])s2)cc1 | -42.2 | 15.7 | 81.9* | -72.2 | -58.1 | 7.2
Cc1ccc(NC(=S)N2CCN(c3ccccn3)CC2)cc1C | 5.0 | 22.9 | 12.1 | -12.7 | -44.7 | -1.5
CC1CCCC(CC(N)=O)CC1 (configuration not stated) | -5.1 | 94.0* | 1.4 | -0.3 | 6.5 | -9.9
CN1CCN(C2=Cc3cc(Cl)ccc3Sc3cc(F)ccc32)CC1 | 30.1 | -46.8 | -6.0 | 94.2* | 36.5 | -23.3
O=C(Oc1c(CN2CCOCC2)cc(Cl)c2cccnc12)c1ccccc1 | 5.6 | 68.9 | 64.1* | 41.8 | 16.7 | 1.7
O=C(Nc1ccc(N2CCN(C(=O)c3ccco3)CC2)c(Cl)c1)c1cc2ccccc2o1 | 1.5 | 89.6* | 70.3* | 100.2* | -28.3 | -3.8
Cc1cc(N2C(=O)C(O)=C(C(=O)c3ccc(C)o3)C2c2cccc(Cl)c2)no1 (configuration not stated) | -18.7 | 13.5 | . | 1.2 | 12.5 | 8.4
COc1ccc(CC(=O)N/N=C(\C)CC(=O)Nc2ccc(N(C)C)cc2)cc1OC | 3.3 | -13.4 | 1.3 | 4.8 | 2.2 | -0.1
Cc1c(N/N=C(\C#N)C(=O)c2ccc(Cl)cc2)c(=O)n(-c2ccccc2)n1C | 12.1 | 89.8* | 51.3 | 42.6 | 26.2 | 7.2
CC[C@@H](C)[C@H](NC(=O)OCc1ccccc1)c1nnc([C@@H](NC(=O)OCc2ccccc2)[C@@H](C)CC)o1 | 13.0 | 30.4 | -6.8 | 4.1 | 10.1 | -7.7
Cc1ccc(/C=C/S(=O)(=O)Nc2ccc(C)cc2)cc1 | -16.1 | 2.4 | 14.5 | -9.3 | -1.7 | 8.9
COc1cc(C(=O)Oc2cccc(Nc3ncnc4ccccc34)c2)cc(OC)c1OC | -0.8 | 68.9 | 25.9 | 61.9* | -46.9 | 5.5
COc1ccc(CNC(=O)CCNC(=O)C2CCN(S(=O)(=O)c3ccc(OC)cc3)CC2)cc1 | -18.5 | -32.3 | . | 17.9 | -1.9 | 15.4
Cc1cc(C)n(-c2ccc(C(=O)Nc3ccc(C)c(S(=O)(=O)N4CCOCC4)c3)cc2)n1 | -11.2 | 56.8 | 69.4* | 34.1 | -1.7 | 4.0
C=CCN(Cc1nc(-c2ccccc2)no1)C(=O)c1ccco1 | -2.3 | 8.0 | -4.9 | -6.5 | -8.6 | -8.1
CC(Cl)=CCn1c(NCCc2ccccc2)nc2c1c(=O)n(C)c(=O)n2C | 33.7 | 91.7* | . | 12.2 | -22.4 | -1.1
CC(=O)c1cccc(NC(=O)C(C)OC(=O)C2=NNC(=O)CC2)c1 (configuration not stated) | -6.8 | -12.3 | -8.1 | -3.9 | -0.4 | 13.8
